# Test results from the OligoGym collection.
# Molecular target: HSF2
# Assay: pooled miR-30 sensor sort-seq; sequence = guide strand
# Conditions: shRNA
# Note: reference of the scale not given here.
row,Sequence,sensor-assay potency score (higher = more potent)
1,TAACTTGTTGCTGTTGTGCATG,-0.847
2,TTCATTGTCATCTTCAACGATG,-0.744
3,TAAACCTTCAGTCCTACTGTGT,-0.618
4,TACATCTGCGTAACTATGCAGC,-0.31
5,TAAAACTAGTCCAACTAACTGG,-0.42
6,TTTCTTGCTTTACAATTCCAGA,-1.24
7,TTAGTTTCTGGAATAACTGGGA,-0.0464
8,TTCCTGTTTTATCTGAACCTTC,-0.752
9,TTTGAAGATGAAACCTTCCTTT,0.173
10,TATGCAGCTGAGTAACACCTGA,-0.731
11,TAAACTGGACAATCTTTCGAAT,-0.594
12,TTGAACATGAATAAACGTCTTT,0.178

# Molecular target: HSP90AA1
# Assay: as above
# Conditions: shRNA
row,Sequence,sensor-assay potency score (higher = more potent)
1,TTGATCATCCTGTAGATCCTGT,0.84
2,TTATCCATGATGAAAACTCTGC,-0.426
3,TTGCTTTGTTGCAACATCTCAC,0.536
4,TTGATCGATGTACTTTTCCTTA,-0.594
5,TACAATTTGATGTTGTTCTTTT,-0.348
6,TTGAGTTGTCTCTTAGGGCTTG,0.45
7,TTTGTTGCAACATCTCACGGGA,0.467
8,TTCTCCTTCATTCTGGTGCAGT,-0.91
9,TTTCTCTTCTTCATCCTCTGGA,0.444
10,TACAACTTTAAGCAGAATGTGA,-0.45
11,TTTTTGACCAAATTCTTCCTGA,0.315
12,TCGGTTTGACACAACCACCTTT,-0.307

# Molecular target: HSP90B1
# Assay: as above
# Conditions: shRNA
row,Sequence,sensor-assay potency score (higher = more potent)
1,TTCTTGATCATGTCCAGCGTTT,-0.303
2,TTAAAAACTCGCTTGTCCCAGA,0.327
3,TTGCTGAAGAGTCTCGCGGGAA,-0.855
4,TTTTACATCAAGAATAGTCAGT,0.0481
5,TATCATTGTATTTATCATCAGC,-0.644
6,TTTCATCGAACTTCACTCCTTC,0.873
7,TTCATCGTCAGCTCTGACCGAC,0.128
8,TTTTTAACCAACTCTTCTCTGG,-0.121
9,TTTTGAAGTGACAATAACCTTA,0.45
10,TTTGAAGTGACAATAACCTTAT,-0.631
11,TTTGTGATGCATTTAATCCATC,-1.31
12,TTTATCATCAGCAATCTTCTTG,0.391

# Molecular target: HSPA1A
# Assay: as above
# Conditions: shRNA
row,Sequence,sensor-assay potency score (higher = more potent)
1,TTGTCGGCCTCGCTGATCTTGC,-1.46
2,TACTAGGAAATGCAAAGTCTTG,-1.4
3,ATCTCTGCATGTAGAAACCGGA,-0.989
